Assay results: PubChem BioAssay (NCI)
This is part of a sample that, as a whole, favours compounds with a hit. Of some 83,000 tested, about 20% had one in any assay.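 Testing used 96-well plates and a 48-hour single-concentration exposure. Example: -40 means 40% of the starting cells died.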 A number with no mark means an inactive call. Active and inactive are the calls of the source. Rule for the calls: active = growth percent below 10; inactive = the rest.

What was measured:
Assay in all cases: NCI-60 one-dose screen, 48 h (100 = growth as untreated, 0 = no growth, -100 = all killed)
Conditions in all cases: 10 µM unless noted
NCI-H23 lung = tested on: NCI-H23 lung
NCI-H226 lung = tested on: NCI-H226 lung
NCI-H322M lung = tested on: NCI-H322M lung
HOP-62 NSCLC = tested on: HOP-62 NSCLC
NCI-H460 lung = tested on: NCI-H460 lung
HOP-92 NSCLC = tested on: HOP-92 NSCLC
NCI-H522 lung = tested on: NCI-H522 lung
A549/ATCC NSCLC = tested on: A549/ATCC NSCLC
786-0 renal = tested on: 786-0 renal
COLO 205 colon = tested on: COLO 205 colon
DU-145 prostate = tested on: DU-145 prostate
MALME-3M melanoma = tested on: MALME-3M melanoma
MDA-MB-231 breast = tested on: MDA-MB-231 breast
SF-268 CNS = tested on: SF-268 CNS
SF-295 CNS = tested on: SF-295 CNS
SF-539 CNS = tested on: SF-539 CNS
UACC-257 melanoma = tested on: UACC-257 melanoma
M14 melanoma = tested on: M14 melanoma
K-562 leukemia = tested on: K-562 leukemia
RXF 393 renal = tested on: RXF 393 renal

SMILES | growth (NCI-H23 lung) | growth (NCI-H226 lung) | growth (NCI-H322M lung) | growth (HOP-62 NSCLC) | growth (NCI-H460 lung) | growth (HOP-92 NSCLC) | growth (NCI-H522 lung) | growth (A549/ATCC NSCLC) | growth (786-0 renal) | growth (COLO 205 colon) | growth (DU-145 prostate) | growth (MALME-3M melanoma) | growth (MDA-MB-231 breast) | growth (SF-268 CNS) | growth (SF-295 CNS) | growth (SF-539 CNS) | growth (UACC-257 melanoma) | growth (M14 melanoma) | growth (K-562 leukemia) | growth (RXF 393 renal)
Cc1ccc(/C=C/C(=O)c2ccc(N)cc2)c(C)c1 | 10.4% | 109% | 93% | 104% | 97.2% | 88.2% | -76.5% (active) | 99.2% | -63.5% (active) | 60.3% | 78.3% | -75.6% (active) | 56.8% | 36.6% | 95.5% | 91% | 108% | 50.6% | – | –
Cc1nn(-c2ccccc2)c(N2CCOCC2)c1/C=N/N=c1\sc2ccccc2n1C | 79% | 73.8% | 92.6% | 99.4% | 39.6% | 53% | 81.5% | – | 96.7% | 82.7% | 100% | 99.4% | 52.3% | 85% | 89.3% | 84.7% | 87.8% | 87.5% | 41.7% | 88.6%
CN1CCN(C(=O)[C@]2(C)CC[C@]3(C)CC[C@]4(C)C(=CC(=O)[C@@H]5[C@@]6(C)CCC(=O)NC(C)(C)[C@@H]6CC[C@]54C)[C@@H]3C2)CC1 | 100% | 91.8% | 107% | 89.2% | 102% | 64.7% | 90.6% | 94.4% | 93.5% | 110% | 97.6% | 95.9% | 107% | 94.3% | 98.3% | 92% | 103% | 105% | – | –
CC(=O)N1c2ccccc2NC2=C(C(=O)N(Cc3ccccc3)C2(C)C)C1c1ccco1 (configuration not stated) | 20.9% | 65.7% | 44.6% | 33.1% | 4.83% (active) | 21.1% | 21.8% | – | 21.4% | 16.8% | 7.82% (active) | 69.9% | 9.25% (active) | 42.7% | -0.752% (active) | -17.9% (active) | 77.6% | -13.6% (active) | 12.6% | -11.7% (active)
CCN1C(=O)N(CC)C2NC(SC)=NC21 (configuration not stated) | 98% | 94.3% | 92.3% | 91.8% | 103% | 108% | 102% | – | 102% | 103% | 111% | 95% | 103% | 95.3% | 101% | 98.7% | 97.8% | 100% | 104% | –
COc1cc(-c2cc(=O)oc3cc(O)ccc23)cc(OC)c1OC | 88.1% | 87.3% | 96.7% | 87.6% | 69.5% | 54.2% | 80.2% | – | 99.7% | 99.4% | 96.3% | 90.1% | 89.3% | 88.7% | 93.4% | 93.4% | 99.3% | 98.3% | 66.2% | –
Cc1ccc(C(=O)Nc2ccccc2C(=O)N/N=C(\c2ccccc2)c2ccccn2)cc1 | 32.6% | 30.3% | 33.4% | 14.5% | 5.43% (active) | 52.7% | 24.1% | – | -17.1% (active) | 14.1% | 22.7% | 37.9% | 34.4% | 20.2% | 23% | 8.97% (active) | 8.34% (active) | -38.9% (active) | 19.9% | 40.4%
C#CCNC(=O)[C@H](Cc1ccccc1)NC(=O)[C@]12CC[C@@H](C(=C)C)[C@@H]1[C@H]1CC[C@@H]3[C@@]4(C)Cc5c([nH]c6ccccc56)C(C)(C)[C@@H]4CC[C@@]3(C)[C@]1(C)CC2 | 94.9% | 90.2% | 93.9% | 95.2% | 104% | 69.7% | 87.9% | – | 87.8% | 97.8% | 101% | 113% | 97.7% | 92.6% | 96.6% | 102% | 96.7% | 96.4% | 83.9% | 93.9%
O=S(=O)(NCCNc1nccc(-c2c(-c3cccc(F)c3)nc3occn23)n1)c1cccc2ccccc12 | 75.8% | 53.6% | 74.8% | 71% | 58.2% | 47% | 46.2% | – | 48% | 40.7% | 53.3% | 56.1% | 58.5% | 38.6% | 58.6% | 96.7% | 77.4% | 54.8% | 19% | –
COc1ccc(OC)c(/C=C/[C@H]2O[C@@H](C)[C@H](O)[C@@H]2O)c1 | 99.6% | 96.1% | 97.5% | 106% | 106% | 94.7% | 91.7% | 99.4% | – | 111% | 121% | 96.7% | 98.4% | 111% | 102% | 100% | 104% | 103% | 93% | 117%
CCCCCCCCOC(=O)c1ccc(O)c(OC)c1 | 92.5% | 88.5% | 86.9% | 99.3% | 104% | 84.9% | 73% | – | 106% | 114% | 104% | 99.7% | 85% | 83.8% | 98.7% | 92.6% | 86.6% | 106% | 116% | 100%
CNC(=O)Nc1ccc(-c2nc(N3CCOCC3)nc3c2cnn3C2CCOCC2)cc1 | 17.5% | -12.4% (active) | -9.52% (active) | -11% (active) | 11.8% | -27.6% (active) | -0.372% (active) | -1.33% (active) | – | 5.84% (active) | 9.63% (active) | -37.6% (active) | 5.07% (active) | 15.7% | -45% (active) | -24.4% (active) | -24.9% (active) | -12.1% (active) | 20.1% | -35.3% (active)
O=C(O)/C=C\C(=O)N1C/C(=C\c2ccccc2Cl)C(=O)/C(=C/c2ccccc2Cl)C1 | -24.9% (active) | -85% (active) | 4.69% (active) | -24% (active) | -40.9% (active) | 2.77% (active) | -87.2% (active) | 7.96% (active) | – | -67.4% (active) | -34.2% (active) | 2.25% (active) | -15.4% (active) | -33.7% (active) | -13% (active) | -20.9% (active) | 67.3% | 12% | 8.25% (active) | -95.8% (active)
COc1cc(/C=C/C(=O)c2c(C)oc3nc[nH]c(=O)c23)ccc1O | 98.7% | 102% | 98.3% | 93.9% | 103% | 116% | 101% | – | 102% | 102% | 116% | 103% | 106% | 99.6% | 99.3% | 97.5% | 96.6% | 99.6% | 111% | –
N#Cc1c(Nc2ccccc2)nn2cc(-c3nc4ccccc4s3)c(N)nc12 | 60.3% | 65.6% | 86.2% | 92.9% | 61.8% | 80.6% | 72.8% | – | 76.3% | 114% | 66% | 40.4% | 72.5% | 70% | 99% | 58% | 83.7% | 58.8% | 74.8% | 87.8%
O=C(Nc1ccccc1)Oc1ccccc1-c1ccccc1 | 97.7% | 93.3% | 105% | 74.9% | 99.7% | 94.7% | 83.7% | 73.8% | 93.5% | 96% | 105% | 95% | 109% | 96.2% | 97.4% | 105% | 80.8% | 85.2% | – | –
